The values below come from PubChem BioAssay.

In test [1] the test system is Plasmodium falciparum Sir2 (PF13_0152, Sir2A). Briefly: Plasmodium falciparum Sir2A binding compounds – biochemical, small-molecule microarray, 635 nm fluorescence, primary screen (AID 1098).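 Also: score merges spot fluorescence intensity with its signal-to-noise ratio.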 The conditions noted are these: fluorescence 635 nm, higher = more signal.
Test [2] can be described thus: probe aDKK1 binding to arrayed compounds – biochemical, biotinylated probe, 635/667 nm fluorescence, primary screen (AID 1099).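 Also: score merges 667nm spot fluorescence with signal to noise across triplicate slides; reference of the scale not given here.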 Particulars: small-molecule microarray, higher = more signal.
Test [3] in a line: probe aCHRDL2 binding to arrayed compounds – biochemical, biotinylated probe, 635/667 nm fluorescence, primary screen (AID 1100). The conditions noted are these: small-molecule microarray, higher = more signal.
Test [4] can be described thus: change in splice reporter luminescence, either direction, cell-based, HEK293, spliceosome inhibition project, primary screen (AID 1101).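 Also: HEK293 cells carrying a splicing-competent luciferase reporter gene; test concentration not given here.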 Particulars: HEK293 splicing luciferase reporter, 24 h, higher = more signal, called active from +8 up or from −8 down. Background: In a reporter assay the amount or activity of a reporter protein is the signal.
Test [5] addresses Fibroblast growth factor 10 (Homo sapiens) (UniProt O15520). Kind of test: compounds binding fibroblast growth factor 10 – biochemical, small-molecule microarray, 635 nm fluorescence, primary screen (AID 1102). Particulars: FGF10 binding, fluorescence 635 nm, higher = more signal.
Test [6] has as its system glycogen synthase kinase-3 (GSK3A per assay name; protocol says GSK3B). Kind of test: compounds binding glycogen synthase kinase-3 – biochemical, small-molecule microarray, 635 nm fluorescence, GSK3A, primary screen (AID 1103). Also: the record names both GSK3A and GSK3B. The conditions noted are these: fluorescence 635 nm, higher = more signal.
Test [7] deals with Epidermal growth factor receptor (Homo sapiens) (UniProt P00533). Briefly: compounds binding epidermal growth factor receptor – biochemical, small-molecule microarray, 635 nm fluorescence, primary screen (AID 1104).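 Also: score merges 667 nm emission intensity with spot signal to noise over triplicate slides.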 Particulars: EGFR binding, higher = more signal.
Test [8] concerns the target Follistatin-related protein 3 (Homo sapiens) (UniProt O95633). Briefly: compounds binding follistatin-related protein 3 – biochemical, small-molecule microarray, 635 nm fluorescence, primary screen (AID 1105).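 Also: score merges emission near 667 nm and signal to noise per printed spot across three slides.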 The conditions noted are these: FSTL3 binding, higher = more signal.
Test [9] deals with Dickkopf-related protein 1 (Homo sapiens) (UniProt O94907). Briefly: small molecules binding DKK1 protein – biochemical, small-molecule microarray, 635 nm fluorescence scan, primary screen (AID 1106).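 Also: score merges emission near 667 nm with signal to noise over three replicate slides.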 The conditions noted are these: higher = more signal.
Test [10] concerns Inhibin beta A chain (activin A). Kind of test: small molecules binding activin A – biochemical, small-molecule microarray, 635 nm fluorescence scan, primary screen (AID 1107).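 Also: mouse activin A protein probed at 4.33 µg/mL on printed slides; score merges bound-protein fluorescence near 667 nm with spot signal-to-noise.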 Particulars: INHBA, higher = more signal.

Calls of active or inactive are those of the source.

Chain of Dickkopf-related protein 1 (Homo sapiens) (O94907 whole entry, looked up): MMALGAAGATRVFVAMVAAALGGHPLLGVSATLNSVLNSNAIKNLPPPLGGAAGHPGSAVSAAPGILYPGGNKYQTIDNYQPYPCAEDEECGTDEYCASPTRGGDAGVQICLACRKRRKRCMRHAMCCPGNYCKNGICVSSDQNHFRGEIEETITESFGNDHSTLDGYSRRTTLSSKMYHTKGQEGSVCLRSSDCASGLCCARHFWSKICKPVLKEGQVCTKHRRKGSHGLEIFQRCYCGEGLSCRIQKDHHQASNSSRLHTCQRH
Chain of Follistatin-related protein 3 (Homo sapiens) (O95633 whole entry, looked up): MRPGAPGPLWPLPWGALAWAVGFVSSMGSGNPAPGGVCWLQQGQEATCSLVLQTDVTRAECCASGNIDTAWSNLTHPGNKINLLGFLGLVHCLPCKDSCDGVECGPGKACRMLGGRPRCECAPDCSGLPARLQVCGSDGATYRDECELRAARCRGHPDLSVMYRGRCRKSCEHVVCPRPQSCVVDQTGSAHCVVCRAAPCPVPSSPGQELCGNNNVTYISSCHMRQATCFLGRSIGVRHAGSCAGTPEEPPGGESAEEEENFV
Chain of Fibroblast growth factor 10 (Homo sapiens) (O15520 whole entry, looked up): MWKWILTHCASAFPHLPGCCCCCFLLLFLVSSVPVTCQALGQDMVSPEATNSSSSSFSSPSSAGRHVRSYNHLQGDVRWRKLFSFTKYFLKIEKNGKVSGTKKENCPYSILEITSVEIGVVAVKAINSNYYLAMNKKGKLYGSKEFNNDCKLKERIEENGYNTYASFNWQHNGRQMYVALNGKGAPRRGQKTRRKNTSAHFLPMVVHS
Chain of Epidermal growth factor receptor (Homo sapiens) (P00533 whole entry, looked up): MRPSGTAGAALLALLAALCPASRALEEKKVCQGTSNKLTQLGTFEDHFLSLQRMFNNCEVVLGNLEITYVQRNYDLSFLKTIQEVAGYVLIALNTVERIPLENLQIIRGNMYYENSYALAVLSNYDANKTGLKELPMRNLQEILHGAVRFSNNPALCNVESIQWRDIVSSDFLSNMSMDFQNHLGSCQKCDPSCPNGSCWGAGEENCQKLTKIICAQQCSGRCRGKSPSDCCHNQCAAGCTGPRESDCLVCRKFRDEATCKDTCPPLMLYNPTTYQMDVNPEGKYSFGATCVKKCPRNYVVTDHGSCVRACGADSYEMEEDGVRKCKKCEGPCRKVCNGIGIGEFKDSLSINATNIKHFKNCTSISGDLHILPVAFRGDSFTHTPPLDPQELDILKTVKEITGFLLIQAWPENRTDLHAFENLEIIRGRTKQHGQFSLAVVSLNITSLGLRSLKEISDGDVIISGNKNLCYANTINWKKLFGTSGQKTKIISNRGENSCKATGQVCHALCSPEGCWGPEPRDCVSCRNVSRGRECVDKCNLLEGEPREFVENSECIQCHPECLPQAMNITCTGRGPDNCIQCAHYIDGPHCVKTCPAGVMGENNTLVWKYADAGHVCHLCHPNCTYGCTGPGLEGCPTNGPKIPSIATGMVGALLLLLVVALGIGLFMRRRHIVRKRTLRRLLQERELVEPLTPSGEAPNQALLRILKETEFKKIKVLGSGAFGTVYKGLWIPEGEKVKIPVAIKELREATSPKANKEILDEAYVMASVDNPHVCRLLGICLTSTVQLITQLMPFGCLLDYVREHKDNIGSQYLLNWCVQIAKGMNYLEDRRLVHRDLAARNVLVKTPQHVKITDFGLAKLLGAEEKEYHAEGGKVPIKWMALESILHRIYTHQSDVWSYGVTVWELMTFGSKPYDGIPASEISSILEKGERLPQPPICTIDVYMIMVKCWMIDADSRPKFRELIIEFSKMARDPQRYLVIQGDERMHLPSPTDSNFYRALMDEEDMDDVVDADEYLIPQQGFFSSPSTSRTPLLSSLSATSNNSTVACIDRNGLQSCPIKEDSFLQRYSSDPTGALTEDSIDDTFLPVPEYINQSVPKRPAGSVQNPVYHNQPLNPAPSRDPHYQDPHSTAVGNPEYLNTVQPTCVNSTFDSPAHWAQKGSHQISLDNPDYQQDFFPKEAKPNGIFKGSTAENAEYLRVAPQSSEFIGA

Regarding `COC(=O)[C@@]1(Cc2ccccc2)[C@H]2c3cc(C(=O)N(C)C)n(Cc4ccsc4Br)c3C[C@H]2CN1C(=O)c1ccccc1`, the composite z-score was -0.0533 in [1]; 0.894 in test [2]; 1.17 in test [3]; 1.02 in test [5]; 0.439 in [6]; -0.354 in [7]. Moreover, the figures for the composite z-score in [8], in [9] and in [10] were 1.12, -0.506 and 0.669, respectively. The z-score in [4] was -1.3 (inactive).
Regarding `CNS(=O)(=O)c1ccc(C)cc1`, the composite z-score in test [1] was 0.3; in [2], -0.0385; in [3], -0.446; in test [5], 0.648; in test [6], 0.674; in [7] it was 0.434. Besides, the figures for the composite z-score in test [8], in test [9] and in [10] were 0.688, 1.14 and -1.89, respectively. Further, the z-score in test [4] was -1.07 (inactive).
Regarding `COc1cc2c(cc1OC)CN(C(=O)[C@H]1[C@@H]3C(=O)O[C@@H](c4ccccc4)[C@@H](c4ccccc4)N3[C@@H](c3ccc(O)cc3)[C@]13C(=O)Nc1ccc(C#CCCO)cc13)CC2`, the composite z-score in [1] is 0.957; in test [2], 0.0325; in test [3], 0.481; in test [5], 0.398; in [6] it was 0.0837; in [7], -0.0179. Also, the composite z-score was 0.249 in test [8], -0.0546 in test [9] and 0.224 in [10]. In test [4], the z-score was 0.0673 (inactive).
`COC(=O)C[C@H]1O[C@]2(C(=O)N(C)c3ccccc32)[C@@H](C)[C@@H]1[Si](C)(C)F`: the composite z-score in test [1] is -0.0042; in test [2], -0.113; in [3] it was -0.583; in [5] it was 0.96; in [6] it was 0.557; in test [7], 0.616. Besides, the composite z-score in test [8] is 0.774; in [9], 0.695; in test [10], 0.369. The z-score in test [4] is -1.8 (inactive).
With `C=CCOC(=O)[C@@H]1[C@H]2C(=O)O[C@H](c3ccccc3)[C@H](c3ccccc3)N2[C@H](c2ccc(OCCOC(=O)[C@H]3C[C@H]4C(=O)N5CCC[C@H]5C(=O)N4[C@H]3c3ccc(O)cc3)cc2)[C@@]12C(=O)Nc1ccc(I)cc12`, the composite z-score in test [1] was 1.62; in test [2], 0.158; in [3] it was 0.0375; in [5], 1.17; in test [6], 1.34; in [7], 0.785. For the same compound, the composite z-score was found to be 1.14 in test [8], 0.986 in [9] and 0.379 in [10]. Besides, the z-score in [4] was -1.27 (inactive).
Regarding `COC(=O)C(CC#Cc1ccc2c(c1)[C@]1(C(=O)N2)[C@H](c2ccc(OCCO)cc2)N2[C@H](c3ccccc3)[C@H](c3ccccc3)OC(=O)[C@H]2[C@@H]1C(=O)N1CCc2cc(OC)c(OC)cc2C1)C(=O)OC`, the composite z-score was 1.47 in test [1]; 0.508 in test [2]; 0.381 in test [3]; 1.4 in test [5]; 1.32 in test [6]; 0.485 in test [7]. The composite z-score is 1.41 in test [8], 0.506 in test [9] and 1.18 in test [10]. Further, the z-score in test [4] was -0.369 (inactive).
For the compound `COc1ccc(C#Cc2ccc3c(c2)[C@]2(C(=O)N3)[C@H](C(=O)NC[C@H](O)c3ccccc3)[C@H]3C(=O)O[C@H](c4ccccc4)[C@H](c4ccccc4)N3[C@@H]2c2ccc(O)cc2)cc1`, the composite z-score was 1.16 in test [1]; -0.0262 in test [2]; 0.295 in test [3]; 1.02 in test [5]; 1.16 in test [6]; 0.417 in [7]. In addition, the figures for the composite z-score in test [8], in test [9] and in test [10] were 0.768, 0.484 and 0.0998, respectively. In test [4], the z-score was -0.993 (inactive).
Consider `COC(=O)[C@@]1(Cc2ccc(OC)cc2)[C@H]2c3cc(C(=O)N4CCCC4)n(Cc4ccc(O)c(OC)c4)c3C[C@H]2CN1C(=O)c1ccccc1`, for which the composite z-score was determined as 1.18 in [1]; 1.92 in [2]; 1.39 in test [3]; 0.511 in test [5]; 0.164 in test [6]; 0.207 in test [7]. The values for the composite z-score in [8], in test [9] and in test [10] were 0.282, 0.0115 and -0.0478, respectively. Further, in [4], the z-score is -1.15 (inactive).
As to `C=CCNC(=O)[C@@H]1[C@H]2C(=O)O[C@H](c3ccccc3)[C@H](c3ccccc3)N2[C@H](c2ccc(O)cc2)[C@@]12C(=O)N(C(=O)OCCOC)c1ccc(C#CCNC(N)=O)cc12`, the composite z-score in test [1] is 0.88; in [2] it was 0.148; in test [3], 0.658; in test [5] it was 0.969; in [6], 1.06; in test [7], 0.119. Besides, the results for the composite z-score in test [8], in test [9] and in [10] were 1.08, 0.417 and 1.02, respectively. The z-score in test [4] was -0.273 (inactive).
As for `COCCOC(=O)N1C(=O)[C@@]2(c3cc(C#Cc4ccc(OC)cc4)ccc31)[C@H](c1ccc(OCCO)cc1)N1[C@H](c3ccccc3)[C@H](c3ccccc3)OC(=O)[C@H]1[C@@H]2C(=O)N1CCN(c2ncccn2)CC1`, the composite z-score in test [1] is -0.0214; in test [2] it was 0.775; in test [3], 0.257; in test [5], 0.703; in test [6], 1.28; in [7], 0.667. Also, the composite z-score in test [8] is 1.27; in test [9], 1.28; in test [10], -0.0857. Moreover, the z-score in test [4] was -0.449 (inactive).
For `C=C(C)[C@@H]1CC=C(C(O)C2C=CC3C(=O)N(C)C(=O)C3N2Nc2ccccc2)CC1` (stereo not given in full), the composite z-score in test [1] stood at 0.433; in test [2] it was 0.344; in test [3], 0.581; in test [5], 1.03; in test [6] it was 1.03; in test [7], 0.928. Also, the composite z-score in test [8] came out at 1.42; in test [9], 1.11; in [10], 1.43. Besides, the z-score in [4] is 1.98 (inactive).
In the case of `CC(C)C(=C=CC[C@H](O)c1ccc(OCCO)cc1)CCO`, the composite z-score was 1.42 in test [1]; 0.0229 in test [2]; 0.0152 in test [3]; 0.835 in test [5]; 0.145 in test [6]; 0.0098 in test [7]. Besides, the composite z-score in test [8] was 0.842; in test [9], 0.296; in test [10], 0.943. In addition, the z-score in [4] was 0.0477 (inactive).
As to `C=C(/C(=C/C[C@H](OC(C)=O)c1ccccc1OCCO)c1cnc2ccccc2c1)C(C)C`, the composite z-score in test [1] was 1.55; in test [2], 0.955; in test [3], -0.269; in test [5] it was 0.53; in [6] it was 0.311; in test [7] it was -0.306. Also, the composite z-score in test [8] came to 1.04; in test [9] it was 0.304; in test [10], 1.87. Also, the z-score in test [4] is 0.0118 (inactive).
As to `Cc1ccccc1C(O)C1C=CC2C(=O)N(c3ccccc3)C(=O)C2N1Nc1ccc(C(C)C)cc1` (stereo not given), the composite z-score is 0.623 in [1]; 0.456 in test [2]; 0.857 in test [3]; 0.971 in [5]; 1 in [6]; 0.304 in test [7]. Also, the composite z-score in test [8] is 1.23; in test [9] it was -0.372; in test [10], 0.625. Moreover, in [4], the z-score is 0.26 (inactive).
